# Measured values: PubChem BioAssay AID624273 (Broad Institute, 2012)
# Out of some 1,000 compounds screened, about 230 (23%) were called active. Roughly 1% stayed inconclusive and do not appear here. How the calls were made is not given here. Some of the results follow. Measured potencies and affinities stand elsewhere.
# Target: Long-chain-fatty-acid--AMP ligase FadD28 (Mycobacterium tuberculosis (strain ATCC 25618 / H37Rv)) (UniProt P9WQ59)
# Assay: inhibitors of FadD28 bisubstrate probe binding, dose response, biochemical, fluorescence polarization, cherry-pick (AID 624273)
# Conditions: series mostly up to 50 µM; activity change, negative = inhibition: at the top concentration
# Sequence of Long-chain-fatty-acid--AMP ligase FadD28 (Mycobacterium tuberculosis (strain ATCC 25618 / H37Rv)) (P9WQ59 whole entry, looked up): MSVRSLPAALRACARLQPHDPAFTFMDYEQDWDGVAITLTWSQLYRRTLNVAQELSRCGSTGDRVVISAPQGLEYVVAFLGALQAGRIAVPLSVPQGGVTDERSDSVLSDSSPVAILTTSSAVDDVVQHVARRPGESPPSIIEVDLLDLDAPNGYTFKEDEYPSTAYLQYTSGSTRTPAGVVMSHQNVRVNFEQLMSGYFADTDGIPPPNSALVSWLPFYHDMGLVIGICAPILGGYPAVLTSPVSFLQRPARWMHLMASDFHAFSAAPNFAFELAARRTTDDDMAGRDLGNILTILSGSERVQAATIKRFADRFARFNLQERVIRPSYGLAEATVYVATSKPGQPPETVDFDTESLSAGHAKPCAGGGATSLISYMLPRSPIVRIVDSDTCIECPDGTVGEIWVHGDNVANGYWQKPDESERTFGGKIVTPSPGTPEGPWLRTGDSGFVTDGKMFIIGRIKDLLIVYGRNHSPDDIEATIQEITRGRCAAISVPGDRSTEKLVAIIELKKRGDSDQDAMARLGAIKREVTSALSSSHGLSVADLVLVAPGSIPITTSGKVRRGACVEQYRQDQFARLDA
row,Structure (SMILES),"activity change, negative = inhibition"
1,Cc1nn(C(=O)c2ccco2)c(C)c1Br,-1.79% (inactive)
2,Cc1cc(NC(=O)Nc2cccc3ccccc23)no1,-3.52% (inactive)
3,COc1ccc2nc(-c3ccc(F)cc3)sc2c1,0.629% (inactive)
4,O=C(NC(=S)NCc1nc2ccccc2[nH]1)c1ccccc1F,-0.845% (inactive)
5,Cc1ccc(C(=O)NN2C(=O)/C(=C/c3cccn3C)SC2=S)cc1,-1.32% (inactive)
6,C=CCSc1nc(=O)n2cccc(C)c2n1,-3.79% (inactive)
7,c1ccc(-c2cnn3c(-c4ccccc4)c(-c4ccccc4)nc3n2)cc1,-0.288% (inactive)
8,O=C(COc1ccccc1-c1ccccc1)NCc1cccc(Cl)c1,-0.734% (inactive)
9,COc1ccc(CNCCc2ccc3c(c2)OCO3)cc1Br,-4.77% (inactive)
10,CC(C)c1ccc(NC(=O)CCCC(=O)NCCc2ccccc2)cc1,-4.77% (inactive)
11,CC(C)(C)c1ccc(NC(=O)C(=O)C2C(=O)Nc3ccccc32)cc1 (centres undefined),-1.66% (inactive)
12,COC(=O)c1c(N(S(C)(=O)=O)S(C)(=O)=O)sc2c1CCN(c1ncc(C(F)(F)F)cc1Cl)C2,2.06% (inactive)
13,CCOC(=O)C1=C(C)OC(N)=C(C#N)C1c1cc(F)ccc1F (centres undefined),-0.975% (inactive)
14,Cc1cc(C)n2nc3nc(N4CCCC4)nc(-c4ccccc4)c3c2n1,-2.65% (inactive)
15,CC(=O)NN1C(=O)/C(=C\c2ccc(Br)o2)SC1=S,-22% (inactive)
16,O=C(CSc1nc2ccsc2c(=O)n1Cc1ccc(C(=O)O)cc1)NCc1ccco1,-3.94% (inactive)
17,Cc1nn(CCc2nn[nH]n2)c2nc(-c3ccc(C4CCCCC4)cc3)cc(C(F)(F)F)c12,-13.7% (inactive)
18,O=C(CSc1nc2ccccc2[nH]1)NC1CCCc2ccccc21 (centres undefined),2.68% (inactive)
19,CCOC(=O)c1[nH]nc2c1C(=O)N(CC)C2=O,5.22% (inactive)
20,Cc1cc(-n2c(C)cc(C(=O)COc3ccc(F)c(F)c3)c2C)no1,-2.54% (inactive)
21,COc1ccc(OCC(=O)NNC(=O)C(=O)N2CCCC2)cc1,-2.89% (inactive)
22,COc1ccc(S(=O)(=O)N(C)C[C@H]2Oc3ccc(NC(=O)Nc4ccc5c(c4)OCO5)cc3C(=O)N([C@H](C)CO)C[C@@H]2C)cc1,-13.2% (inactive)
23,O=C(CSc1nnc(CNC(=O)C23CC4CC(CC(C4)C2)C3)n1-c1ccccc1)Nc1ccc(F)cc1,-3.94% (inactive)

row,Structure (SMILES),"activity change, negative = inhibition"
1,CCCCCCCCCCCCC(=O)CCCCC(=O)O,-11.5% (inactive)
2,COc1ccc(OC)c(NC(=O)c2nnn(CCc3ccccc3)c2N)c1,-5.48% (inactive)
3,COc1ccc(CN2CCC(C(=O)Nc3ccc(Oc4cccnc4)cc3)CC2)c(C)c1C,-2.98% (inactive)
4,O=C(Nc1ccc(Cc2ccncc2)cc1)C1CCC(N2C(=O)C3C4C=CC(C4)C3C2=O)CC1 (centres undefined),-6.15% (inactive)
5,COc1ccc(N2CC(C(=O)Nc3cccnc3)CC2=O)cc1 (centres undefined),-4.29% (inactive)
6,O=C(COc1ccccc1)Nc1ccc(CN2CCCCC2)cc1,-0.991% (inactive)
7,COc1ccc(N(CC(=O)NC2CCCCC2)C(=O)CCC(=O)Nc2nc(C)cs2)cc1,-4.81% (inactive)
8,CCOC(=O)CSc1nc(C)c2ccccc2n1,-4.24% (inactive)
9,CCOC(=O)c1ccc(NS(=O)(=O)c2ccc3c(c2)NC(=O)CCS3)cc1,-11.2% (inactive)
10,CCOC(=O)c1ccc(Nc2cc(C)nc(-c3ccccc3O)n2)cc1,4.75% (inactive)
11,COc1cc2[nH]c(Cl)c([N+](=O)[O-])c2cc1OC,-4.27% (inactive)
12,CCC1CCC(C(=O)NNC(=O)c2cc(-c3ccco3)[nH]n2)CC1 (centres undefined),6.66% (inactive)
13,CCOC(=O)C1CCCN(C(=O)c2cc(Nc3ccc(OC)c(OC)c3)nc3ccccc23)C1 (centres undefined),-19.4% (inactive)
14,CCOC(=O)C1CCCN(C(=O)C2c3ccccc3Oc3ccccc32)C1 (centres undefined),-3.5% (inactive)
15,CCOc1ccc(-c2nnc(SCC(=O)N3CCCC3)o2)cc1,0.57% (inactive)
16,CCCCc1c(O)nc(SCC(=O)N2CCOCC2)n(-c2ccc(OC)cc2)c1=O,-7.17% (inactive)
17,Cn1c(=O)c2c(ncn2Cc2ccc(Cl)cc2)n(C)c1=O,-4.35% (inactive)
18,COc1ccc2c(C)cc(SCC(=O)N(C)C3CCS(=O)(=O)C3)nc2c1 (centres undefined),10.8% (inactive)
19,Cc1ccccc1Nc1ccc([N+](=O)[O-])cn1,0.292% (inactive)
20,O=C(COC(=O)c1ccccc1NC(=O)c1ccco1)Nc1ncc(Cl)cc1Cl,-1.69% (inactive)
21,Cn1ccc(C(=O)NC(=S)Nc2ccc([N+](=O)[O-])cc2O)n1,-9.47% (inactive)
22,COc1ccc(C(=O)NNC(=O)C(=O)N2CCCCC2)cc1OC,-1.68% (inactive)
23,Cc1ccccc1CS(=O)(=O)Cc1ccc(C(=O)NCc2ccco2)o1,-2.3% (inactive)

row,Structure (SMILES),"activity change, negative = inhibition"
1,O=C(NCc1n[nH]c(=S)n1-c1ccccc1)c1ccco1,-3.99% (inactive)
2,CC(=O)c1cccc(NC(=O)COC(=O)c2ccccc2C)c1,-1.82% (inactive)
3,COc1ccccc1NC(=O)Nc1cccc(C)n1,-5.5% (inactive)
4,COC(=O)c1cc2oc(C)cc2n1CC(=O)N(C)c1ccccc1,-5.85% (inactive)
5,COc1cccc(C(=O)NCc2ccccc2OC)c1,-1.19% (inactive)
6,COc1ccc(C(=O)COC(=O)CNS(=O)(=O)c2ccc(C)cc2)cc1,-11.6% (inactive)
7,O=C(Cn1c(=O)oc2ccccc21)Nc1cccc(Cl)c1,0.08% (inactive)
8,COc1cccc(NCc2cc(=O)oc3cc(-c4ccccc4)c(O)cc23)c1,-4.19% (inactive)
9,CCOC(=O)Cn1cc(C(=O)c2ccco2)c2ccccc21,5.76% (inactive)
10,COc1ccc(-c2cc(C)no2)cc1S(=O)(=O)N(C)c1cccc(C)c1,-6.11% (inactive)
11,COc1ccccc1C(=O)COC(=O)c1nc2nc(C)cc(C)n2n1,-5.13% (inactive)
12,CCCSC1=N/C(=C\C=C\c2ccco2)C(=O)S1,-0.768% (inactive)
13,CC(C)(C)NC(=O)Cn1nnc(-c2ccccc2Cl)n1,-0.253% (inactive)
14,COc1cccc(NC(=O)Cn2nnc(C(=O)Nc3ccccc3)c2N)c1,-12.1% (inactive)
15,COc1ccc(OC)c(NC(=O)NNC(=O)c2cc3occc3[nH]2)c1,-1.69% (inactive)
16,COc1ccc(CC(=O)OCC(=O)NC(=O)NC23CC4CC(CC(C4)C2)C3)cc1,-18.2% (inactive)
17,Cc1ccc(NC(=O)CN(C)C(=O)c2cc(-c3ccco3)nc3ccccc23)cc1,-8.04% (inactive)
18,CCc1nc(C)cn1S(=O)(=O)c1cc(C)c(OC)c(C)c1C,-6.02% (inactive)
19,Cc1cccc(OCC(=O)N2CCN(C(=O)Cc3ccccc3)CC2)c1,-6.77% (inactive)
20,COc1cc(/C=N/NC(=O)Cn2nc([N+](=O)[O-])cc2C)cc(Br)c1OCc1ccccc1,-0.747% (inactive)
21,COc1cccc(OCCn2cc(/C=N/NC(=O)c3ccncc3)c3ccccc32)c1,-1% (inactive)
22,COc1ccc2c(c1OC)C(=O)N1C2SC(C)(C)[C@H]1C(=O)NCCCOC(C)C (some centres undefined),-1.76% (inactive)
23,Cc1cccc(-n2c(O)c(C=NCCCN3CCOCC3)c3ccccc3c2=O)c1,-1.13% (inactive)
